DT40 TDP1 no CPT: qHTS for Inhibitors of human tyrosyl-DNA phosphodiesterase 1 (TDP1): qHTS in cells in absence of CPT; AID 686978, 2013; 420,000 compounds, 15% hits; Potency, µM (titrated, usually from 46.2 µM), for inactives: top-dose activity change, negative = growth inhibition, usual class: inhibitors; DT40 Tdp1-/- hTDP1 cells, no CPT, ATP luminescence, 48 h; further: on the % scale 0 is the no-effect control and ±100 the full control effect; nearly all actives have a fitted effect of over 55% in size
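Growth of hTDP1-complemented DT40 Tdp1-knockout cells is measured by ATP luminescence after at least 48 hr compound exposure at 37 °C, with DMSO substituting for the 20 nM CPT used in the parallel screen.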
DT40 TDP1 CPT: qHTS for Inhibitors of human tyrosyl-DNA phosphodiesterase 1 (TDP1): qHTS in cells in presence of CPT; chicken DT40 Tdp1-/-;hTDP1 cells + 20 nM CPT, ATP luminescence, 48 h; Potency, µM (series often up to 46.2 µM), for the others: at the top dose activity change, negative = growth inhibition, usual class: inhibitors; 420,000 compounds, 12% hits; AID 686979, 2013; further: on the % scale 0 is the no-effect control and ±100 the full control effect; nearly all actives have a fitted effect of over 55% in size
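Chicken DT40 Tdp1-/- cells complemented with human TDP1, 400 cells/well, exposed to compounds plus 20 nM camptothecin for at least 48 h at 37 C; viability read as ATP content by CellTiter-Glo luminescence.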
ClpP mod: qHTS Assay for Activators of ClpP; AID 651965, 2013; Potency, µM (series often up to 57.5 µM), without a hit: at the highest dose activity change, negative = active; 340,000 compounds, 1.9% hits; purified B. subtilis ClpP, FRET peptide cleavage, 20 min; active means well fitted falling curve with a large enough effect; inconclusive means small, poorly fitted or top-dose-only effect; inactive means no such curve, though single readings can be large or run the other way; further: the source files actives as falling curves though it sought activators and does not explain the sign; nearly all actives have a fitted effect of over 65% in size
Target sequence (P80244 whole entry, looked up): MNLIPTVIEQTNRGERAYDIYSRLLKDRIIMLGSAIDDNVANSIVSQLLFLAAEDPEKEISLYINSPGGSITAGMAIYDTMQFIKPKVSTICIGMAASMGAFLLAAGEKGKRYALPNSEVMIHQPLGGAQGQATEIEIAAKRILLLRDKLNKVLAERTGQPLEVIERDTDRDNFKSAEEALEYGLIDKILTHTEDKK
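Buffer: 100 mM Tris/HCl pH8, 100 mM KCl, 0.05% low protease BSA, 2.5% glycerol, 0.01% Tween-20. ClpP 10 microg/mL final; 20 min RT; delta FRET normalized to ADEP and DMSO controls.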
TDP1 block: qHTS Assay for Inhibitors of Tyrosyl-DNA Phosphodiesterase (TDP1); recombinant TDP1, AlphaScreen DNA substrate cleavage; Tyrosyl-DNA phosphodiesterase 1 (Homo sapiens), Q9NUW8; AID 485290, 2010; Potency, µM (highest dose often 130 µM), without a hit: at the highest dose activity change, negative = inhibition, hits mostly inhibitors; 350,000 compounds, 0.28% hits; further: on the % scale 0 is the no-effect control and ±100 the full control effect; nearly all actives have a fitted effect of over 40% in size
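AlphaScreen read-out: signal falls as enzyme removes the 3' tyrosine-FITC from a 5'-biotinylated DNA oligo (15 nM, 5 min, RT). Enzyme was E. coli-made recombinant Tdp1 at 1 nM, exposed to compound for 15 min beforehand; beads 10 ug/ml, 10 min.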
* = called active by the depositor; ? = inconclusive; . = no result given; [ ] = dose if it differs, or a comment. Only some compounds are listed: those with a hit (about 17% of all), similar ones and a draw of the others. Unless noted, the call rests on the fitted dose curve; in most records, active means well fitted curve in the direction sought with a large enough effect; inconclusive means small, poorly fitted or top-dose-only effect, or another doubt; inactive means no such curve, though single readings can be large; an effect the other way counts as inactive or inconclusive. Potency means the concentration at half of the fitted maximal effect.

SMILES | DT40 TDP1 no CPT | DT40 TDP1 CPT | ClpP mod | TDP1 block
O=C(c1ccco1)N1CCN(C2CN(Cc3cn(Cc4ccccc4C(F)(F)F)nn3)S(=O)(=O)C2)CC1 (stereo unspecified) | 7% | 2% | 0% | .
Cc1cc(C)c(NC(=O)COC(=O)Cn2nc(-c3ccccc3)oc2=O)c(C)c1 | -5% | 0% | 22µM* | -3%
CCCNC(=O)c1nn2cc(Br)cnc2c1Br | 1% | -8% | 0% | ?
COc1cc2c(C(=O)N3CCN(c4ccc(F)cc4)CC3)cn(CC(C)C)c(=O)c2cc1OC | ? | ? | -6% | 9%
CC(CC(=O)NCc1ccc(Cl)cc1Cl)CC1=NS(=O)(=O)c2ccccc2N1 (stereo unspecified) | ? | ? | -2% | 1%
Cc1ccc(-c2nc3ccccc3o2)cc1NC(=S)NC(=O)/C=C/c1ccco1 | 2.9µM* | 2.9µM* | 4% | 7%
O=C1NC(=O)c2cc3ccccc3cc21 | -23% | 7% | 5% | -5%
O=C(c1ccc2nc(-c3ccccc3)c(-c3ccccc3)nc2c1)N1CCCCC1 | 16µM* | ? | 4% | .
CCN(CC)C(=O)c1sc(NC(=O)c2ccc(OC)c([N+](=O)[O-])c2)c(C#N)c1C | . | . | . | -1%
Cn1c2ccccc2c2c(C(=O)N3CCN(c4ccccc4)CC3)cn(C3CCCC3)c(=O)c21 | 8.2µM* | 26µM* | ? | -4%
CS(=O)(=O)N1CCC(Oc2cccc(C(=O)NCCCC3CCCC3)c2)CC1 | 21µM* | ? | 0% | .
Cc1cc(Br)ccc1NC(=O)c1cc2c(s1)-c1ccccc1SC2 | ? | ? | 14µM* | -5%
O=[N+]([O-])c1ccc2oc(-c3ccccc3)nc2c1 | -16% | 6% | . | 3%
CCCCN(C=O)c1c(CC)nc2c(OCCC)cccn12 | ? | -56% | -4% | .
COCCNc1nc(Oc2ccc(CC(=O)OC)cc2)c2sc(-c3ccccc3)cc2n1 | 18µM* | ? | ? | .
Cc1cc(C)cc(NC(=O)CCC(=O)N2CCSc3ccccc32)c1 | 18µM* | ? | 2% | 3%
COc1cccc(CNC(=O)CN2C(=O)N(c3c(C)cccc3C)S(=O)(=O)c3ccccc32)c1OC | 16µM* | 16µM* | -2% | 0%
CC(NC(=O)CCCn1c(=O)c2cccn2c2cccnc21)c1ccccc1 (stereo unspecified) | -8% | -2% | 4% | 5%
COc1cc(OC)nc(Nc2nc(C(N)c3ccccc3Cl)cs2)n1 (stereo unspecified) | 26µM* | ? | -3% | .
COc1ccc(Cn2c(CCC(=O)Nc3ccc(OC)c(Cl)c3)nc3cccnc32)cc1 | ? | -22% | 1% | 6%
CCOc1cc(C(=O)OC(C(=O)NC(=O)NC)c2ccccc2)ccc1OCC(=O)N1CCOCC1 (stereo unspecified) | 18µM* | 18µM* | -8% | 0%
Cc1ccc(S(=O)(=O)N2CCOCC2)cc1NC(=O)COC(=O)C1=COCCO1 | -20% | 2% | . | -1%
O=C(NC1CCCCC1)c1ccc(CSc2nc3cccnc3n2Cc2ccccc2F)cc1 | 21µM* | ? | 4% | 9%
CCN(CC(=O)NC(C)C)Cc1nc2sc3c(c2c(=O)[nH]1)CCC3 | 4.6µM* | 3.3µM* | 13µM* | 5%
OCC(S)CS (stereo unspecified) | 17µM* | ? | . | .
SMILES | DT40 TDP1 no CPT | DT40 TDP1 CPT | ClpP mod | TDP1 block
N#CCCN(C(=O)COc1ccc(Cl)cc1Cl)c1ccccc1 | -16% | 1% | 2% | -1%
CN(CCO)c1ccc(-c2nn(C)c(=O)c3ccccc23)cc1[N+](=O)[O-] | 8.2µM* | ? | -5% | 8%
CCc1ccc([C@@H]2C[C@H]3[C@@H](CN2S(=O)(=O)c2ccc(C)cc2)C(=O)C[C@@H](c2ccccc2)N3S(=O)(=O)c2ccc(C)cc2)cc1 | ? | -3% | -1% | .
COc1ccc(N(CC(=O)N2CCN(c3ccc(Cl)cc3)CC2)S(=O)(=O)c2c(C)noc2C)cc1 | ? | ? | -4% | 3%
Cc1oc(-c2ccc(Cl)cc2)nc1Cn1c(=O)cc(C)c2c(C)nn(-c3cccc(F)c3)c21 | -11% | -2% | -2% | -3%
Cc1cc(/C=C2\Cc3ccccc3C2=O)c(C)n1-c1ccccc1 | 13µM* | ? | -2% | 5%
CN(C)c1ccc(CNS(=O)(=O)c2ccc3[nH]c4c(c3c2)CCCCC4)cc1 | . | . | 97% | 6%
Cn1c(C(=O)N2CCC(C(=O)NCCc3ccc(S(N)(=O)=O)cc3)CC2)cc2sccc21 | -23% | 7% | 3% | 3%
O=C(CCl)N1c2ccccc2OCC1c1ccccc1 (stereo unspecified) | 2.6µM* | 2.3µM* | 1% | -5%
CCC(C(=O)Nc1ccccc1N1CCCC1)c1ccccc1 (stereo unspecified) | 16µM* | ? | 1% | 5%
CN(C1CCCCC1)S(=O)(=O)c1ccc(F)c(C(=O)Nc2ccc(C(F)(F)F)cc2)c1 | 21µM* | 23µM* | -4% | 8%
O=C(CN(C(=O)c1cccc([N+](=O)[O-])c1)C1CCCCC1)Nc1ccc(Cl)c([N+](=O)[O-])c1 | 16µM* | ? | -1% | 3%
CC(=O)Nc1ccc(S(=O)(=O)N2CCC(n3c(C)nc4cccnc43)CC2)cc1 | ? | ? | 0% | 6%
Cc1cc(C(=O)N(Cc2cc3cc4c(cc3nc2N2CCOCC2)CCC4)CC2CCCO2)c(=O)[nH]c1C (stereo unspecified) | -5% | 5% | . | .
Cc1ccc(S(=O)(=O)N2CCN(C(=O)c3c(-c4ccccc4)noc3C)CC2)c(C)c1 | ? | 18µM* | . | 2%
CC(C)(C)OC(=O)C(Cc1ccc(OC(C)(C)C)cc1)NC(=O)CNC(=O)CNC(=O)OCc1ccccc1 (stereo unspecified) | ? | ? | 2% | 5%
CC(C)(C)OC(=O)N1CCC(CC2CC(c3ccncc3)=NO2)(C(=O)O)CC1 (stereo unspecified) | -4% | 16% | 2% | 1%
COc1cc2oc(=O)cc(-c3ccc(-c4ccc(CO)cc4)cc3)c2c(OC)c1OC | 18µM* | 21µM* | -11% | 0%[56.1 µM]
NC(=O)[C@@H]1CCCN1C(=O)c1ccc2nc(Cc3cccc(Cl)c3)oc2c1 | 11% | -23% | -1% | 1%
O=C(c1ccc(F)cc1)N1CCCC(C(=O)N2CCN(c3ccccc3)CC2)C1 (stereo unspecified) | ? | -15% | 28µM* | 4%
Cc1ccc(-n2c(-c3ccccc3)c[n+]3c2CCc2ccccc2-3)c(C)c1 | 0.037µM* | 0.21µM* | . | -5%
COc1ccccc1-c1nnc(C2CCN(C(=O)c3cccc(C)c3)CC2)o1 | ? | ? | -11% | 1%

Assay outcomes: PubChem BioAssay, National Center for Advancing Translational Sciences (NCATS)
